# Source: PubChem BioAssay (NCATS)
# Records with an inconclusive call do not appear. A call without a number means that no potency is given here. The source made the active and inactive calls. Calls follow the shape of the dose curve; as a rule, active = well fitted cell-killing curve with a large enough effect; inconclusive = small, poorly fitted or top-dose-only effect, or effect the other way; inactive = flat fitted curve, though single readings scatter.
# Test: Cell Viability - HUV-EC-C (AID 542); also: nearly all actives have a fitted effect of over 35% in size
# Details: HUV-EC-C endothelial cell viability, qHTS; series mostly up to 92.2 µM
# Excerpt: NIH Chemical Genomics Center [NCGC]
# NIH Molecular Libraries Screening Centers Network [MLSCN]
# National Institutes of Environmental Health Sciences [NIEHS]
# National Toxicology Program [NTP]
# We have developed a 1536-well cell-based assay for quantitative high throughput screening (qHTS) against a number of cell lines to determine in vitro cytotoxicity of small molecules. This particular assay uses the HUV-EC-C cell line which is derived from normal human vascular endothelial cells.
# NCGC Assay Protocol Summary:
# The CellTiter-Glo luminescent cell viability assay (Promega) is a homogeneous method to measure the number of viable cells in culture. The end point readout of this assay is based on quantitation of intracellular ATP, an indicator of metabolic activity, using the luciferase reaction. Luciferase catalyzes the oxidation of beetle Luciferin to oxyluciferin and light in the presence of ATP. The luminescent signal is proportional to amount of ATP present.
# Using the CellTiter-Glo luminescent cell viability assay, the amount of cellular ATP was measured in the HUV-EC-C cell line with complete culture medium following compound treatment for 40 hours. The assay was performed in opaque white Kalypsys 1536-well plates. In the screen, tamoxifen and doxorubicin were used as positive controls. Library compounds were measured for their ability to cause acute toxicity in the cell line, as reflected by a decrease in intracellular ATP levels, in a concentration-dependent manner. […] AC50 values were determined from concentration-response data modeled with the standard Hill equation.
# qHTS protocol for CellTiter Glo HUV-EC-C cellular assay
# [Step] [Parameter] [Value] [Description]
# 1. Reagent; 5 uL; 1000 HUV-EC-C cells/well
# 2. Time; 5 hr; 37 °C incubation
# 4. Controls; 23 nL; Tamoxifen 0.34 uM to 100 uM & Doxorubicin 0.02 nM to 100 uM
# 5. Time; 40 hr; 37 °C incubation
# 6. Reagent; 5 uL; CellTiter Glo reagent
# 7. Time; 20 min; Room Temperature
# 8. Detection; Luminescence; Viewlux plate reader
# Keywords: cell viability, cytotoxicity, HUV-EC-C cell line, luminescence, NTPHTS, NTPHTS_NCGC, NIEHS, EPA, DSSTox, MLSMR, MLSCN, NIH Roadmap, qHTS, NCGC
# Potency is read from the fitted curve at half-maximal effect.
row,SMILES,Potency
1,c1ccc(CSCc2ccccc2)cc1,inactive
2,NC(=O)Nc1nc2ccccc2[nH]1,inactive
3,OCC(CBr)(CBr)CBr,inactive
4,C=Cc1cccc(C)c1,inactive
5,CN(C)c1ccc(Cc2ccc(N(C)C)cc2)cc1,inactive
6,O=C(OCc1ccccc1)c1ccccc1O,inactive
7,CC(C)(C)C(=O)C1C(=O)c2ccccc2C1=O,inactive
8,COc1ccc(C)cc1N,inactive
9,O=C(Cl)c1ccc([N+](=O)[O-])cc1,inactive
10,C=C1CC[C@H](O)C/C1=C/C=C1\CCC[C@]2(C)[C@@H]([C@H](C)CCCC(C)C)CC[C@@H]12,39.8 µM (active)
11,CCCCCCCCC1CO1 (stereo not given),inactive
12,Nc1ccc(-c2ccc(N)c(O)c2)cc1O,inactive
13,S=C(NC1CCCCC1)NC1CCCCC1,inactive
14,CC(=O)OC1CC(C)OC(C)O1 (stereo not given),inactive
15,O=C(OCC1CO1)C1CCCCC1C(=O)OCC1CO1 (stereo not given),inactive
16,C=CC(C)(O)CCCC(C)CCCC(C)CCCC(C)C (stereo not given),inactive
17,c1ccc2c(c1)ccc1ccccc12,inactive
18,CC(=O)CC(=O)Nc1ccccc1,inactive
19,Nc1ccc(N)c(Cl)c1,inactive
20,C/C=C1/C(=O)C[C@H]2[C@@H]3CCC4=CC(=O)CC[C@]4(C)[C@H]3CC[C@]12C,inactive

row,SMILES,Potency
1,CCCCCCc1ccc(-c2ccc(C#N)cc2)cc1,inactive
2,OC1CCCCC1,inactive
3,CC(C)OCC1CO1 (stereo not given),inactive
4,O=C(O)c1ccc([N+](=O)[O-])cc1,inactive
5,C=CC1CO1 (stereo not given),inactive
6,Cc1ccc2ccc3cccc4ccc1c2c34,inactive
7,CC/C=C/C/C=C/C/C=C/CCCCCCCC(=O)OCC,inactive
8,c1ccc(Nc2cccc3ccccc23)cc1,inactive
9,COc1cc(-c2ccc(N=C=O)c(OC)c2)ccc1N=C=O,inactive
10,CCCCNCC,inactive
11,Cc1ccc(N)cc1[N+](=O)[O-],inactive
12,Cc1c(C(=O)O)c(O)cc2c1C(=O)c1c(O)c([C@H]3O[C@H](CO)[C@@H](O)[C@H](O)[C@H]3O)c(O)c(O)c1C2=O,31.6 µM (active)
13,CCCCCCCC/C=C\CCCCCCCC(=O)N(CCO)CCO,39.8 µM (active)
14,C/C=C/C=C/C=O,inactive
15,CCN(CC)c1ccc2c(C)cc(=O)oc2c1,inactive
16,c1ccc2ncccc2c1,inactive
17,CCCCC(CC)COC(=O)COc1ccc(Cl)cc1Cl (stereo not given),inactive
18,COc1ccc([N+](=O)[O-])cc1N,inactive
19,CCCCCCCCOc1ccc(C(=O)O)cc1,inactive
20,CC(=O)Nc1cccc(C)c1,inactive
